Screens as filed in PubChem.
IDE exosite inh – exo-site inhibitors of human insulin-degrading enzyme | z-score at 20 µM | purified IDE, FL-6b probe fluorescence polarization; active compounds read low | P14735 | 17,000 tested, 6.3% active;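 active means z-score of -3 or lower, meaning strong loss of probe binding signal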;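 further: His-tagged human IDE residues 42-1019 made in E. coli with 30 nM FL-6b probe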
Target sequence (P14735 42-1019 limits assumed): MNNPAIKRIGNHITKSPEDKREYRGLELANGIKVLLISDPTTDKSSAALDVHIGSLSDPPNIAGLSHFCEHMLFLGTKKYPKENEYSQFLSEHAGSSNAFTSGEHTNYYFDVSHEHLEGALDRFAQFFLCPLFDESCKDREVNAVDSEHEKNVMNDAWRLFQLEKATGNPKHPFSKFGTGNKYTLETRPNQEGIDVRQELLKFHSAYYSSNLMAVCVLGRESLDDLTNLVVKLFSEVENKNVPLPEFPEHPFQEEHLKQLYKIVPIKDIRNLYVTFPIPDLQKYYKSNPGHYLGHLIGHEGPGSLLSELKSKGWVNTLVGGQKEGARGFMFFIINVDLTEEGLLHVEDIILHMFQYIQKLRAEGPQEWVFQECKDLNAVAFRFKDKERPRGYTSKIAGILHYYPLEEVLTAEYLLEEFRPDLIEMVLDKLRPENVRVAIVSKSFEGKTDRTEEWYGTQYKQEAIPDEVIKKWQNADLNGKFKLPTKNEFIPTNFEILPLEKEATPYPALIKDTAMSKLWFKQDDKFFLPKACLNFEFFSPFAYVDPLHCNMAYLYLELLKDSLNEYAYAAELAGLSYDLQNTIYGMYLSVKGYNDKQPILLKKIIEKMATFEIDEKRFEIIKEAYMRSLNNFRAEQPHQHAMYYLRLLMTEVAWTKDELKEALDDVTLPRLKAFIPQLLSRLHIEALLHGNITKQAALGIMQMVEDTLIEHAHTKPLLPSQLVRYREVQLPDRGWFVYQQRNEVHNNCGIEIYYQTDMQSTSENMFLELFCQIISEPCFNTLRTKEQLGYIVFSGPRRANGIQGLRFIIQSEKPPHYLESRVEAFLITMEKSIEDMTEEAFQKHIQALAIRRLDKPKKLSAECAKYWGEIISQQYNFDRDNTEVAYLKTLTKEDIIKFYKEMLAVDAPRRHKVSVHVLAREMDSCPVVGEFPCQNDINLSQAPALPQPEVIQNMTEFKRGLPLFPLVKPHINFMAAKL
Starred values were filed as active, the others as inactive. Only a selection was taken, and hits are over-represented in it overall.

SMILES	IDE exosite inh
COc1ccc(S(=O)(=O)N2CCCCN3[C@@H](CO)[C@H](c4ccc(C#CC5CC5)cc4)[C@@H]3C2)cc1	3.3
O=C(NC1CCCC1)N1CC(=O)N2[C@H](C1)[C@@H](c1ccc(-c3cccnc3)cc1)[C@@H]2CO	-5.8*
c1cncc(-c2ccc(C3[C@@H]4CN(Cc5nccs5)C[C@H]3N4)cc2)c1 (stereo partly specified)	-0.67
O=C1CN(S(=O)(=O)Cc2ccccc2)C[C@@H]2[C@H](c3ccc(C#Cc4ccc(F)cc4)cc3)[C@@H](CO)N12	0.052
CCCC#Cc1ccc([C@@H]2[C@H]3CN(S(=O)(=O)c4ccccc4C)CC(=O)N3[C@H]2CO)cc1	-1.5
Cc1ccccc1-c1ccc([C@H]2[C@@H](CO)N3C(=O)CN(C(=O)c4ccccn4)C[C@@H]23)cc1	-12*
O=C(c1cccnc1)N1CCCCN2[C@H](CO)[C@H](c3ccc(C#Cc4cccnc4)cc3)[C@H]2C1	4.7
COc1cccc(C(=O)Nc2ccc3c(c2)C(=O)N(C)[C@H]2CC[C@H](CC(=O)NCc4ccc(F)cc4)O[C@H]2CO3)c1	-0.35
COc1cc(CN2[C@@H]3CNC[C@H]2C3c2ccc(-c3ccccc3)cc2)cc(OC)c1 (stereo partly specified)	-2.4
Cc1cccc(-c2ccc([C@H]3[C@H]4CN(C(=O)c5ccncc5)CCCCN4[C@H]3CO)cc2)c1	-3*
C[C@H](CO)N1C[C@H](C)[C@@H](CN(C)C(=O)Nc2cccc(Cl)c2Cl)OCc2ccccc2-c2ccccc2C1=O	1.2
O=C(C1CCCCC1)N1CC(=O)N2[C@H](C1)[C@@H](c1ccc(-c3ccccc3F)cc1)[C@@H]2CO	-2.7
Cc1ccccc1S(=O)(=O)N1C[C@H](O)COC[C@@H]2O[C@@H](CC(=O)N3CCCCC3)CC[C@H]21	-0.13
O=C(NC1CCCC1)N1CCCCN2[C@H](CO)[C@@H](c3ccc(-c4ccncc4)cc3)[C@H]2C1	4.7
O=C(C[C@@H]1CC[C@@H]2[C@H](COC[C@@H](O)CN2Cc2cccc(Cl)c2)O1)NCc1cccc(F)c1	0.46
COc1ccccc1NC(=O)N1CC(=O)N2[C@H](CO)[C@H](c3ccc(-c4ccccc4)cc3)[C@@H]2C1	0.8
COc1ccc2c3c(n(C)c2c1)[C@H](CO)N(C(=O)Nc1ccc(F)cc1)CC31CCN(C(=O)Nc2ccc(F)cc2F)CC1	0.72
CN(C)CC(=O)N1CCCCN2[C@H](CO)[C@H](c3ccc(-c4ccccc4)cc3)[C@@H]2C1	2.3
CCCC#Cc1ccc([C@@H]2[C@H]3CN(C(=O)c4cccc(F)c4)CC(=O)N3[C@H]2CO)cc1	2
CCN(C[C@@H]1N[C@@H](CO)[C@H]1c1ccc(-c2ccccc2)cc1)C(=O)COC	0.17
C/C=C/c1ccc([C@H]2[C@H]3CN(C(=O)Nc4cccc(OC)c4)CC(=O)N3[C@H]2CO)cc1	-0.016
COc1ccc(-c2ccc([C@H]3[C@@H](CO)N4C(=O)CN(C(=O)C5CCC5)C[C@@H]34)cc2)cc1	1.7
Cc1ccc(-c2ccc([C@@H]3[C@@H](CO)N4C(=O)CN(C(=O)CN5CCOCC5)C[C@@H]34)cc2)cc1	-1.4
CC(C)C#Cc1ccc([C@@H]2[C@@H](CO)N3C(=O)CN(C(=O)NC4CCCC4)C[C@H]23)cc1	-1
O=C(C[C@H]1CC[C@H](NC(=O)Nc2ccc(C(F)(F)F)cc2)[C@H](CO)O1)NCc1cccc(F)c1	0.75
SMILES	IDE exosite inh
C[C@@H]1CN([C@@H](C)CO)C(=O)c2cc(-c3ccc(F)cc3)cnc2O[C@H]1CN(C)S(C)(=O)=O	0.99
OC[C@H]1[C@@H](c2ccc(-c3cccc(F)c3)cc2)[C@@H]2CN(Cc3cncnc3)CCCCN12	0.014
O=C(CC1CC1)N1CC(=O)N2[C@H](CO)[C@H](c3ccc(-c4cccnc4)cc3)[C@@H]2C1	0.24
COc1ccc(C#Cc2ccc([C@H]3[C@H](CO)N4CCCCN(C(=O)Nc5ccccc5F)C[C@@H]34)cc2)cc1	2.3
C/C=C/c1ccccc1[C@H]1[C@@H](C#N)N(C(=O)NC2CCCCC2)[C@H]1CO	0.89
C[C@@H]1CN([C@H](C)CO)C(=O)c2cc(N(C)C)ccc2O[C@@H]1CN(C)Cc1ccc(Oc2ccccc2)cc1	-2.3
N#C[C@@H]1[C@H](c2ccccc2/C=C/c2ccccc2)[C@H](CO)N1S(=O)(=O)c1ccccc1	3.4
CCCNC(=O)N1CC(=O)N2[C@H](CO)[C@H](c3ccc(-c4cccc(C)c4)cc3)[C@@H]2C1	-16*
C[C@@H]1CN([C@@H](C)CO)C(=O)c2ccccc2-c2ccccc2CO[C@@H]1CN(C)Cc1cccc(C(=O)O)c1	-1
COc1ccc(C#Cc2ccc([C@@H]3[C@H](CO)N4CCCCN(C(=O)Nc5ccccc5F)C[C@@H]34)cc2)cc1	3
O=C([C@H]1[C@H](CO)[C@H]2Cn3c(cccc3=O)[C@@H]1N2S(=O)(=O)c1ccccc1F)N1CCCCC1	0.14
N#C[C@H]1[C@H](c2ccccc2C2=CCCC2)[C@H](CO)N1C(=O)NC1CCCCC1	0.092
O=C(C1CCCC1)N1CC(=O)N2[C@H](CO)[C@@H](c3ccc(C#CC4CCCC4)cc3)[C@@H]2C1	0.25
Cc1ccccc1-c1ccc([C@H]2[C@@H](CO)N3CCCCN(C(=O)NC4CCCC4)C[C@H]23)cc1	-17*
O=S(=O)(c1cccc(F)c1)N1[C@@H]2CNC[C@H]1C2c1ccc(-c2ccccc2F)cc1 (stereo partly specified)	-1.1
CCC(=O)N1[C@@H](CO)[C@@H](c2ccccc2)C12CN(Cc1ccccc1Cl)C2	2.1
COc1cccc(C#Cc2ccc([C@@H]3[C@@H](CO)N4C(=O)CN(C(C)=O)C[C@H]34)cc2)c1	-0.98
C[C@@H]1CN([C@H](C)CO)C(=O)c2cc(NC(=O)C3CC3)ccc2O[C@H]1CN(C)S(=O)(=O)c1ccccc1	-3.5*
CC(=O)N1CC2(C1)[C@H](c1ccc(-c3cccc(C#N)c3)cc1)[C@H](CO)N2CCC(F)(F)F	1.8
C/C=C/c1ccc([C@@H]2[C@@H](CO)N(C(=O)C3CCC3)C23CN(C(=O)NC(C)C)C3)cc1	1.5
CCc1sc(N2[C@@H](C#N)[C@@H](c3ccccc3-c3cccc(C)c3)[C@@H]2CO)nc1C	0.36
N#C[C@H]1[C@@H](c2ccccc2-c2cccc(F)c2)[C@H](CO)N1C(=O)CN1CCOCC1	0.75
C[C@@H]1CCCCO[C@@H](CN(C)CC2CC2)[C@H](C)CN([C@H](C)CO)C(=O)c2cc(NC(=O)c3ccccc3)ccc2O1	-0.86
COc1ccccc1NC(=O)N1CCCCN2[C@H](C1)[C@@H](c1ccc(-c3cccc(C)c3)cc1)[C@@H]2CO	-2.6
O=C(NC1CCCCC1)N1CC(=O)N2[C@H](CO)[C@@H](c3ccc(/C=C/c4ccccc4)cc3)[C@@H]2C1	-3.6*
SMILES	IDE exosite inh
O=C(c1ccncc1)N1CC(=O)N2[C@H](C1)[C@@H](c1ccc(-c3ccccc3)cc1)[C@@H]2CO	-6.8*
COc1ccc(-c2ccc([C@H]3[C@@H](CO)N4C(=O)CN(C(=O)c5cccnc5)C[C@H]34)cc2)cc1	-4.9*
CCCC#Cc1ccc([C@H]2[C@@H](CO)N(C(C)=O)[C@H]2CNC(=O)C2CC2)cc1	3.9
CCCNC(=O)N1CC(=O)N2[C@H](CO)[C@@H](c3ccc(-c4ccc(F)cc4)cc3)[C@@H]2C1	0.15
N#C[C@H]1[C@@H](c2ccccc2)[C@@H](CO)N1C(=O)Cc1ccccc1	-0.25
CO[C@H]1CN(C)C(=O)c2cc(NC(=O)NC(C)C)ccc2OC[C@H](C)N(Cc2ccccc2)C[C@H]1C	-0.83
